In the library only some 4.2% were active in any assay of this set; here they are far more common.
AHR activator – human AHR activation; P35869; AHR-responsive luciferase reporter cells, luminescence; activation, % at 5 µM; 320,000 compounds, 2.5% hits; AID 2796; in the data active = activation above about 47%;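 also: 0% = vehicle wells and 100% = reference agonist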
Target sequence (P35869 whole entry, looked up): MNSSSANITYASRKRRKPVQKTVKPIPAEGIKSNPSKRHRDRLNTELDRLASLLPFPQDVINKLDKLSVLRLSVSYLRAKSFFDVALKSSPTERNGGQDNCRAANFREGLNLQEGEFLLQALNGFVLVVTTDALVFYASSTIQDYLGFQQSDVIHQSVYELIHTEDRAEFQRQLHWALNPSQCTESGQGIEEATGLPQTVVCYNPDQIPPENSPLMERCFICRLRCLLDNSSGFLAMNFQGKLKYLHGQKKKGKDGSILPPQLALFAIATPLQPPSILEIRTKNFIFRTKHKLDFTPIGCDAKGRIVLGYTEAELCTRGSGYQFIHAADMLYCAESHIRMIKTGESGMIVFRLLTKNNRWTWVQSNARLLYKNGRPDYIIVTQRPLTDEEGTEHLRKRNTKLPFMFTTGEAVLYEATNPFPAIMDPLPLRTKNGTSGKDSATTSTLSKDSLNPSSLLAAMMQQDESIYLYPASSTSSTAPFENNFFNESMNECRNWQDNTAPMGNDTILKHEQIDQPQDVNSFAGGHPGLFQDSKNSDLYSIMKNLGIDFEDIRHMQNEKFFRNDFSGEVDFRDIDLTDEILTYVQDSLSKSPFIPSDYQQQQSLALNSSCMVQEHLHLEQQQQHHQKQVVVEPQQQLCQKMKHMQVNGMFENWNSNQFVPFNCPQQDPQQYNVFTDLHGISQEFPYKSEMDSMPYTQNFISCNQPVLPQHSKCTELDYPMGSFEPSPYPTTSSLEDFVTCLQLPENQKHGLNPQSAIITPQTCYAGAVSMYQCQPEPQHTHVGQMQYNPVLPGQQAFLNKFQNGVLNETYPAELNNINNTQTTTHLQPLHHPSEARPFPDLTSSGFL
MITF TRPM1 HTS – increases MITF-driven TRPM1 promoter luciferase signal | activation, % at 12.5 µM | 300,000 compounds, 0.75% hits | AID 588334 | SK-MEL-5 TRPM1-promoter luciferase, 24 h; % of positive control, neutral wells = 0;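 active = mean activation of at least 80% with every replicate also reaching 80%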;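 also: 0% = neutral control wells and 100% = parthenolide positive control wells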
GAA850 FXN act – activators of GAA850 frataxin (FXN) promoter | HEK293 lucGAA850 FXN promoter luciferase reporter, 24 h; percent of 10 µM SAHA response | activation, % at 6 µM | 360,000 compounds, 0.56% hits | AID 540364;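 active = activation above the average of all compounds screened plus 3 SD, cutoff fixed separately per campaign, cut at about 7.5% in these data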;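 also: 0% = DMSO wells and 100% = 10 µM SAHA wells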
esBAF inh – blocks esBAF chromatin remodeling in mouse ES cells. 350,000 compounds, 2% hits. AID 602393. Bmi1-luciferase knock-in reporter, 24 h; 100% = twice the neutral-well signal. reporter increase, % at 12.5 µM; in the data active = activation above about 40%;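 also: 0% = median of the plate's neutral control wells and 100% = double that signal; a rise in the Bmi1 reporter signal indicates esBAF inhibition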
Wnt bcat act – activators of Wnt/beta-catenin signaling | Wnt/beta-catenin reporter cell assay, activator, plate reader | activation, % at 9.35 µM | 300,000 compounds, 1.2% hits; in the data active = activation above about 30%, passing the limit was not always enough;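 also: 0% = neutral control wells and 100% = positive control wells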
An asterisk follows results filed as active.

Results for C/C(O)=C(\N=Nc1cc(C)ccc1O)C(N)=O ?
AHR activator: 52*; MITF TRPM1 HTS: -19; GAA850 FXN act: 4; Wnt bcat act: -1

What do the screens show for `C[C@@H]1CN([C@H](C)CO)C(=O)c2cc(NS(=O)(=O)c3ccccc3)ccc2O[C@H]1CN(C)Cc1ccncc1`?
esBAF inh: 4

Results for C[C@@H]1CN([C@H](C)CO)C(=O)c2cccc(NC(=O)C3CCOCC3)c2O[C@H]1CN(C)Cc1ccc2c(c1)OCO2 ?
esBAF inh: -1

What do the screens show for `Nc1[nH]nc2nc(N3CCCC3)nc(-c3ccccc3)c12`?
AHR activator: 9; MITF TRPM1 HTS: -11; GAA850 FXN act: 3; esBAF inh: -11; Wnt bcat act: -3

What do the screens show for `O=C1CC(c2ccccc2)Sc2ccccc2N1` (configuration not stated)?
AHR activator: 18; GAA850 FXN act: 5; esBAF inh: 16

What do the screens show for `C=CCNc1nc(-c2ccc([N+](=O)[O-])cc2)cs1`?
AHR activator: -3; MITF TRPM1 HTS: 80; GAA850 FXN act: 3; Wnt bcat act: 18

How did C[C@@H]1CN([C@@H](C)CO)C(=O)c2cc(NC(=O)CCC(F)(F)F)ccc2O[C@@H]1CN(C)S(=O)(=O)c1cn(C)cn1 do in these assays?
esBAF inh: 5

How did CCCCCCc1nc2ccccc2c(=O)n1N do in these assays?
AHR activator: 2; MITF TRPM1 HTS: 17; GAA850 FXN act: 2; esBAF inh: 24; Wnt bcat act: 2

What do the screens show for `CCC(c1ccccc1)c1nc(-c2ccccn2)no1` (configuration not stated)?
AHR activator: 4; MITF TRPM1 HTS: 25; GAA850 FXN act: 0; esBAF inh: 47*

What do the screens show for `COc1cccc(C(=O)N=c2sc3c(C)ccc(OC)c3n2C)c1`?
AHR activator: 29; MITF TRPM1 HTS: 54; GAA850 FXN act: 7; esBAF inh: 48*; Wnt bcat act: 20

Results for O=C(Nc1cccc(C(F)(F)F)c1)c1cccnc1NCCO ?
AHR activator: 52*; MITF TRPM1 HTS: 14; GAA850 FXN act: -1; esBAF inh: 1; Wnt bcat act: -1

How did C/C(=N\NC(=O)c1ccc(O)cc1)c1cccc(NC(=O)c2ccc(Cl)cc2)c1 do in these assays?
AHR activator: -3; GAA850 FXN act: 1; esBAF inh: 52*; Wnt bcat act: 26

What do the screens show for `CO[C@@H]1CN(C)C(=O)c2ccc(NS(C)(=O)=O)cc2OC[C@H](C)N(CC2CCOCC2)C[C@@H]1C`?
esBAF inh: -2

How did Cc1cc(C)nc(N/N=C/c2c[nH]c3ccccc23)n1 do in these assays?
AHR activator: 24; MITF TRPM1 HTS: 14; GAA850 FXN act: 5; esBAF inh: 42; Wnt bcat act: -1

What do the screens show for `C[C@@H](NC(=O)[C@H]1N[C@H]2c3ccc(-c4cccnc4)c(=O)n3C[C@H]2[C@@H]1CO)c1ccccc1`?
esBAF inh: -3

Results for CC/C(=N\Nc1nncc2ccccc12)c1ccc(F)cc1 ?
AHR activator: -12; MITF TRPM1 HTS: 88*; GAA850 FXN act: 3; esBAF inh: 41*; Wnt bcat act: 20

What do the screens show for `COc1ccc(NC(=O)N(C)C[C@@H]2Oc3ccc(NS(C)(=O)=O)cc3C(=O)N([C@H](C)CO)C[C@@H]2C)cc1`?
esBAF inh: -6

What do the screens show for `COc1ccccc1C(=O)Nc1ccc2c(c1)C(=O)N(C)[C@@H]1CC[C@@H](CC(=O)NCc3ccc(Cl)c(Cl)c3)O[C@@H]1CO2`?
esBAF inh: 3

What do the screens show for `Cc1noc(C)c1NC(=O)Nc1ccc2c(c1)C(=O)N([C@@H](C)CO)C[C@H](C)[C@@H](CN(C)Cc1ccc3c(c1)OCO3)O2`?
esBAF inh: -2

Results for Cc1cc(N/N=C/c2ccc(N(C)C)cc2)c2ccccc2n1 ?
AHR activator: 49*; MITF TRPM1 HTS: 27; GAA850 FXN act: 1; esBAF inh: 0; Wnt bcat act: 3

What do the screens show for `Cc1ccc(S(=O)(=O)Nc2ccc3c(c2)C(=O)N([C@@H](C)CO)C[C@@H](C)[C@H](CN(C)C(=O)c2ccccc2)OCCCC[C@@H](C)O3)cc1`?
esBAF inh: 8

What do the screens show for `Cc1ccccc1-c1nnc(CS(=O)(=O)c2ccccc2)o1`?
AHR activator: 7; MITF TRPM1 HTS: 103*; GAA850 FXN act: 2; esBAF inh: 16; Wnt bcat act: -3

How did C[C@H]1CN([C@@H](C)CO)C(=O)c2cccc(NC(=O)Nc3ccc4c(c3)OCO4)c2O[C@H]1CN(C)S(=O)(=O)c1ccc(F)cc1 do in these assays?
esBAF inh: 11

How did Cc1ccc(-n2cc(C(=O)c3ccccc3O)cn2)cc1 do in these assays?
AHR activator: -5; MITF TRPM1 HTS: 23; GAA850 FXN act: -13; esBAF inh: -30; Wnt bcat act: 6

How did COC(=O)N/N=C/c1ccc(OC(=O)/C=C/c2ccco2)cc1 do in these assays?
AHR activator: 0; GAA850 FXN act: 2; Wnt bcat act: 53*

How did COCCNC(=O)C(=O)Nc1ccc(Br)cc1 do in these assays?
AHR activator: 5; MITF TRPM1 HTS: 27; GAA850 FXN act: 2; esBAF inh: 49*

What do the screens show for `O=C(Nc1nc2ccccc2s1)c1ccccc1[N+](=O)[O-]`?
AHR activator: 28; GAA850 FXN act: 5; esBAF inh: 50*; Wnt bcat act: 9

Results for C[C@@H]1CN([C@H](C)CO)C(=O)c2cc(C3=CCCC3)cnc2O[C@@H]1CN(C)Cc1ccccc1 ?
esBAF inh: 1

How did CCCCC#Cc1cncc(C(=O)NN)c1 do in these assays?
AHR activator: 16; MITF TRPM1 HTS: -3; GAA850 FXN act: 1; esBAF inh: -5; Wnt bcat act: -1

Results for CO[C@@H]1CC[C@H]2CCOc3ccc(C#N)cc3C(=O)N(C)C[C@@H](C)C(=O)N(C)C[C@@H]1O2 ?
esBAF inh: 4

Results for COc1ccc(CN2CCNC(=O)C2CC(=O)NCC(C)(C)N2CCOCC2)cc1C (configuration not stated) ?
AHR activator: 61*; MITF TRPM1 HTS: 3; GAA850 FXN act: 0; esBAF inh: 2; Wnt bcat act: 1

How did O=C(Nc1ccc(Cl)cn1)Nc1ccccc1F do in these assays?
AHR activator: 39; GAA850 FXN act: 2; esBAF inh: 35; Wnt bcat act: 39*

What do the screens show for `C/C(=N\Nc1ccc(Cl)cc1)c1ccncc1`?
AHR activator: 68*; GAA850 FXN act: 0; esBAF inh: 8; Wnt bcat act: 3

What do the screens show for `COc1cccc2c(=O)c3ccccc3oc12`?
AHR activator: 9; MITF TRPM1 HTS: inconclusive; GAA850 FXN act: 6; esBAF inh: 66*; Wnt bcat act: 12

Results for COc1ccc(-c2c(C)nc3c(-c4ccsc4)cnn3c2N)cc1 ?
AHR activator: 16; MITF TRPM1 HTS: 94*; GAA850 FXN act: 7; esBAF inh: 10; Wnt bcat act: 29

Screening data (PubChem)
